# From PubChem BioAssay
# AmpC inh no detg = blocks E. coli AmpC beta-lactamase in detergent-free assay | Potency, µM (doses to about 57.1 µM), without a hit: at the top dose activity change, negative = inhibition, actives largely listed as inhibitors | AmpC nitrocefin hydrolysis, absorbance 480 nm, 0.0001% Triton | hit rate 0.52% among 330,000 | AID 485341;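 note: plate controls were no compound for no effect and no enzyme for full effect; nearly all actives have a fitted effect of over 20% in size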
# Target sequence (P00811 whole entry, looked up): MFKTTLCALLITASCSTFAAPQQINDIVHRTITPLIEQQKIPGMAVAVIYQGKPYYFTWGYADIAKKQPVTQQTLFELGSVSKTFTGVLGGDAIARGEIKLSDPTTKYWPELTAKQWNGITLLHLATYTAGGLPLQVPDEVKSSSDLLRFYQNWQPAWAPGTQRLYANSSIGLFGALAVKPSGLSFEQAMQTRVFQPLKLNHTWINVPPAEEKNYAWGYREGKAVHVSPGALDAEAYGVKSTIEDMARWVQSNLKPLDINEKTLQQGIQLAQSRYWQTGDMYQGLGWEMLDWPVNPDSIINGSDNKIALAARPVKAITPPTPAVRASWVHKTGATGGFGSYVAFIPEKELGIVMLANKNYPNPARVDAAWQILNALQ
#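 20 mM phosphate pH 7.0 + 0.01% (detergent screen) or 0.0001% Triton X-100; 5.3 nM AmpC reagent; cpd preinc 15 min RT; nitrocefin (800 uM stock) to start; A480 q20 s × 4 min; Activity was normalised to no-enzyme and no-compound control wells.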
# VACV mCherry inh = inhibitors of vaccinia virus infection (mCherry reporter signal) | hit rate 0.63% among 310,000 | Potency, µM (titrated, usually from 36.5 µM), for the others: at the highest dose activity change, negative = inhibition, actives largely listed as inhibitors | Vaccinia virus mCherry reporter infection, fluorescence; calls by dose curve; tested in A549 cells; note: nearly all actives have a fitted effect of over 35% in size
# VACV Venus inh = vaccinia inhibition (Venus reporter); Vaccinia virus Venus reporter expression, fluorescence; Potency, µM (top dose mostly 36.5 µM), for inactives: top-dose activity change, negative = inhibition, most hits filed as inhibitors; hit rate 0.46% among 330,000; AID 720580; calls by dose curve; tested in A549 cells; note: nearly all actives have a fitted effect of over 30% in size
# AmpC detergent = AmpC beta-lactamase inhibition with detergent present; P00811; Potency, µM (top dose mostly 114 µM), inactives show top-dose activity change, negative = inhibition, actives largely listed as inhibitors; AmpC hydrolysis of nitrocefin, absorbance 480 nm, 0.01% Triton; hit rate 0.041% among 370,000;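 note: 0% = no-compound wells and -100% = no-enzyme wells; nearly all actives have a fitted effect of over 25% in size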
#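 AmpC (5.3 nM in the dispensed reagent) in 20 mM phosphate pH 7.0 with 0.01% (detergent screen) or 0.0001% Triton X-100 was preincubated with compounds for 15 min at room temperature. Nitrocefin was then added from an 800 uM solution, and hydrolysis was followed at 480 nm.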
# * marks the source's active call; other numbers are inactive results; i = inactive; ? = inconclusive; · = not tested or not shown. Shown are actives, neighbours in structure and some others; about 1.1% of the full set was active somewhere. Unless noted, calls come from the whole dose curve; as a rule, active = well fitted curve in the direction sought with a large enough effect; inconclusive = small, poorly fitted or top-dose-only effect, or another doubt; inactive = no such curve, though single readings can be large; an effect the other way counts as inactive or inconclusive. Unless noted, % is set by controls: 0 for no effect and ±100 for the full control effect; potency is the fitted concentration of half-maximal effect.
SMILES,AmpC inh no detg,VACV mCherry inh,VACV Venus inh,AmpC detergent
CCOC(=O)CNC(=O)c1ccc2[nH]c3c(c2c1)CCCC3,-23.1%,-18.7%,-15.6%,-5.7%
C=Cc1cc(OC)c2c(c1)c(=O)oc1c2cc(OC)c2c(O)ccc(C3OC(C)C(O)C(C)(O)C3O)c21 (stereo not drawn),·,?,1µM*,·
COc1ccc(-c2nc(CS(=O)(=O)CC(=O)Nc3ccc(Cl)cc3)c(C)o2)cc1,3.98µM*,-7.4%,-1.2%,-3.4%
Cc1ccc(C)c(C(Nc2ccccc2)c2ccc3ccc(C)nc3c2O)c1 (stereo not drawn),·,7.94µM*,?,·
Cc1cc(C(=O)NCCCN2CCOCC2)n(-c2ccccc2)n1,39.8µM*,i,-5.5%,?
COc1cccc(-c2nc(N3CCN(C)CC3)c3ccccc3n2)c1O,91.2%,10µM*,?,2.6%
COc1ccccc1NC(=S)NC(=O)/C=C/c1ccco1,-52.9%,-13.0%,-3.6%,-11.8%
CCOC(=O)c1c(NC(=O)COC(=O)Cn2cnc3ccccc32)sc(C)c1C,-10.4%,10µM*,?,-6.8%
O=c1[nH]c(=S)n(Cc2ccco2)c(O)c1C=NCc1cccs1,17.8µM*,-7.9%,-2.6%,2.3%
CCCCC1CCC(C(=O)N(CCC(C)C)c2c(N)n(CCCC)c(=O)[nH]c2=O)CC1 (stereo not drawn),·,15.8µM*,11.2µM*,·
COc1ccc(C(=O)NCC2Cc3cc(C)cc(-c4cc(C(C)=O)ccc4F)c3O2)c(OC)c1OC (stereo not drawn),·,i,-10.7%,·
CNc1ccc(C=O)cc1Cl,·,-8.7%,-5.9%,·
Oc1cccc(Nc2c3ccccc3nc3ccccc23)c1,-52.7%,?,10µM*,10.5%
CCCCCOCC1CC(C/C(C)=N/NC(N)=S)C(=O)O1 (stereo not drawn),-6.4%,22.4µM*,?,-8.3%
C=CCN1[C@@H](C(C)C)COCCS1(=O)=O,·,-18.4%,-7.6%,·
O=C(/C=C\NCC(=O)c1ccccc1)c1ccc(F)cc1,17.8µM*,·,·,1.1%
COCCCN(C(=S)NC(=O)c1ccc(Br)cc1)c1c(N)n(Cc2ccccc2)c(=O)[nH]c1=O,5.62µM*,-11.2%,4.8%,-1.6%
Cc1cc2c([nH]c3ccccc32)c2c1OC(C)(C)C=C2,-23.6%,-26.0%,-26.0%,7.9%
CN(C)S(=O)(=O)c1cc(NC(=O)CSc2nn(-c3ccc(Cl)cc3)c(=S)s2)ccc1Cl,14.1µM*,?,?,?
O=C1C=CCC(/C=C/c2ccccc2)O1 (stereo not drawn),-11.9%,?,0.891µM*,-4.1%
COC(=O)c1c(NC(=O)c2nc3ccccc3s2)sc2c1CC(C)(C)NC2(C)C,-18.3%,?,11.2µM*,8.6%
Nc1ccc(O)cc1C(=O)OCC(=O)C12CC3CC(CC(C3)C1)C2,12.6µM*,·,0.6%,6.7%
CCC(=O)Nc1nnc(-c2ccc(Cl)s2)o1,-27.6%,i,-12.7%,-0.5%
CCC(C)Sc1cc(-c2nc3ccc(C)cn3c2NCc2ccccc2)ccc1OC (stereo not drawn),·,10µM*,?,·
O=C(COc1ccccc1C(=O)Nc1ccccc1)Nc1ccc2ccccc2c1,·,-7.4%,-19.7%,·
SMILES,AmpC inh no detg,VACV mCherry inh,VACV Venus inh,AmpC detergent
COCc1ccc(CN2CCOc3ccc(C4=Cc5ccccc5C4)cc3C2)o1,·,-13.6%,-8.9%,·
CC(C)[C@H](CO)Nc1nc(Nc2ccc(Cl)c(C(=O)O)c2)c2ncn(C(C)C)c2n1,-26.9%,i,-9.7%,5.1%
CCCCC(CC)CN=C(N)NC(N)=NCCCCCCN=C(N)NC(N)=NCC(CC)CCCC (stereo not drawn),206.7%,?,10µM*,?
COc1ccc(-n2c(CCNC(=O)c3ccc(-c4cccc(F)c4)cc3)nnc2SC)cc1,·,-17.5%,-10.7%,·
CCC(Sc1nc2ccsc2c(=O)n1Cc1ccc(C(=O)O)cc1)C(=O)Nc1cc(Cl)ccc1C (stereo not drawn),·,-2.8%,-5.0%,·
CCCN(c1ccc(OCC)cc1)c1ncnc2nc[nH]c12,0.708µM*,-5.9%,-23.0%,?
Cc1nc2ccccc2nc1-c1csc(-c2ccccc2)n1,·,-19.8%,-17.0%,·
NC(=S)N=Nc1c(O)n(Cc2ccc(Br)cc2)c2ccccc12,-5.9%,1µM*,1µM*,-0.2%
COc1ccc(CC(=O)Nc2cccc(C(=O)O)c2C)cc1,3.98µM*,-17.7%,-9.9%,2.4%
O=C1C(NS(=O)(=O)c2ccccc2)=C(N2CCN(c3ccc(F)cc3)CC2)C(=O)c2ccccc21,-14.9%,0.316µM*,?,0.0%
CC(C)(C)c1ccc(O)c(N=Cc2cccc([N+](=O)[O-])c2)c1,·,i,-10.1%,·
CC(=O)N1CCN=C1SCc1ccccc1F,3.55µM*,i,-11.6%,-6.5%
CC(C)N(C(=O)[C@H]1C[C@H](CC(=O)NCC23CC4CC(CC(C4)C2)C3)C(=O)N2CCc3c([nH]c4cc(-c5ccco5)ccc34)[C@]12C)C(C)C,0.9%,28.2µM*,?,·
CCNc1c([N+](=O)[O-])c(=O)oc2ccccc12,-21.5%,-6.2%,-5.5%,-0.2%
COC(=O)c1cc(CNC(=O)c2cccc3ccccc23)cc(NC(=O)c2ccccc2OC)c1,·,-12.8%,4.4%,·
CCn1nc(C)cc1C(=O)NCCN1Cc2ccccc2OC(c2ccccc2F)C1 (stereo not drawn),·,-19.6%,-7.1%,·
Cc1cc(C(=O)NCc2nc(-c3ccccc3NC(=O)C3CCCO3)oc2C)nc(C)n1 (stereo not drawn),·,-16.9%,-21.3%,·
COc1ccc(S(=O)(=O)NCCc2csc(-c3cccc(F)c3)n2)cc1OC,·,-20.9%,-11.3%,1.2%
CN1CCN(c2nc(-c3ccccc3O)nc3ccccc23)CC1,18.2%,i,-11.5%,-5.2%
COc1ccc(OC)c(S(=O)(=O)N2CCN(c3c(C)cccc3C)CC2)c1,39.8µM*,i,5.1%,?
CCCOC(=O)c1ccc(NC(=O)c2c(Cl)ccc(Cl)c2OC)cc1,28.2µM*,-17.8%,-3.6%,-6.9%
COc1ccc(-c2cc(-c3nc4ccccn4c3NCc3ccccc3)ccc2OC)cc1,-10.3%,?,11.2µM*,·
Cc1cccc(NC(=O)Nc2ccc(S(N)(=O)=O)cc2)c1,-44.5%,-16.3%,6.5%,1.7%
c1ccc(-c2nc(N3CCCCCC3)c3ccccc3n2)nc1,-1.1%,·,5.01µM*,2.6%
O=S(=O)(Nc1cccc2cccnc12)c1ccccc1,-38.6%,10µM*,12.6µM*,1.6%
Cc1nnsc1C(=O)NCC1Cc2cccc(-c3ncccn3)c2O1 (stereo not drawn),·,-9.4%,-1.9%,·
